Compounds with a hit are over-represented: about 3.6% of the library has one in this group of screens.
GPR32 ag: qHTS for Agonists of Human Resolvin D1 Receptor DRV1; CHO-K1 GPR32 beta-arrestin PathHunter luminescence, 90 min; zero percent set by DMSO-only wells; activation, % at 76.9 µM; hit rate 2.5% among 48,000; AID 1346428, 2018;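 active means activation of at least 60% and not above a set upper limit, about 1 call in 100 departs from these limits; inconclusive means activation of 40% to 60%, or above that upper limit; inactive means activation under 40%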; further: 0% is about no effect
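Engineered CHO-K1 line co-expressing GPR32-ProLink and EA-beta-arrestin. Compound treatment lasted 90 min at 37 °C. Luminescence was recorded after 1 h with substrate at ambient temperature, relative to DMSO basal wells.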
NTMT1 inh: Primary qHTS for Inhibitors of N-terminal methyltransferase 1 (NTMT1): MTaseGlo Assay; N-terminal Xaa-Pro-Lys N-methyltransferase 1 (Homo sapiens), Q9BV86; hit rate 2.5% among 59,000; NTMT1 MTase-Glo SAH luminescence, purified enzyme; Potency, µM (top dose mostly 114 µM), for inactives: top-dose activity change, negative = inhibition, actives largely listed as inhibitors;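 further: potency means the concentration at half of the fitted maximal effect; plate controls were DMSO vehicle for no effect and no enzyme for full effect; nearly all actives have a fitted effect of over 65% in size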
Target sequence (Q9BV86 whole entry, looked up): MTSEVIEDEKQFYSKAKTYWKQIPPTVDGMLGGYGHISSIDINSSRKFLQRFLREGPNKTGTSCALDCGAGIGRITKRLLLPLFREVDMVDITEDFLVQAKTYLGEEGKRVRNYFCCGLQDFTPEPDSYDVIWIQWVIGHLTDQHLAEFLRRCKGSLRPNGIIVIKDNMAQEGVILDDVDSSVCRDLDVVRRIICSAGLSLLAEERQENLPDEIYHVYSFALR
GALK inh: qHTS Assay for Inhibitors of Human Galactokinase (GALK): NCGC Sytravon Library Screen; P51570; recombinant GALK, Kinase-Glo ATP luminescence, 1 h; Potency, µM (series often up to 57.5 µM), for inactives: at the highest dose activity, negative = inhibition, hits mostly inhibitors; 44,000 tested, under 10 active; AID 1347072, 2019;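 further: plate controls were full GALK reaction for no effect and reaction lacking GALK for full effect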
Target sequence (P51570 whole entry, looked up): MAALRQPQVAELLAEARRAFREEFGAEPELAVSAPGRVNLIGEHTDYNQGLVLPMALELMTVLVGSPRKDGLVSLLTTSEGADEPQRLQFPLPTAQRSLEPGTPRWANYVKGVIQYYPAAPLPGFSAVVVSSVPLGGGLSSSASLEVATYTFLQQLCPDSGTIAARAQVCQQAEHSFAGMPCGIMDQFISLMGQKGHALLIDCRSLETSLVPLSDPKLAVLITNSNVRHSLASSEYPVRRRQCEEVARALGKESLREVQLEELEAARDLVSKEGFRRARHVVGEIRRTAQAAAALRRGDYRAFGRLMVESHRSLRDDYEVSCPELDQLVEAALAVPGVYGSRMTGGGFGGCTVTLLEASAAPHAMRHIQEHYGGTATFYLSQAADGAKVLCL
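Human GALK (5 nM) was incubated with 35 uM ATP and 100 uM galactose in 20 mM HEPES pH 8.0 with MgCl2, NaCl, DTT and BSA for 1 h at room temperature. Remaining ATP was measured by Kinase-Glo Plus luminescence.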
B2AR arrestin ag: qHTS assay of beta-arrestin-biased ligands of beta2-adrenergic receptor: NCGC Sytravon Library Screen. Beta-2 adrenergic receptor (Homo sapiens), P07550. Potency, µM (titrated, usually from 46.1 µM), most hits filed as activators. HTLA Tango cells, beta-arrestin recruitment, luciferase luminescence, 18 h. 44,000 tested, under 10 active;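 further: potency means the concentration at half of the fitted maximal effect; 0% = DMSO and full agonism = EC100 isoproterenol or metaproterenol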
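Luminescence read-out: arrestin recruitment to recombinant beta2-AR releases tTA, inducing luciferase. Cells exposed 18 hr at 37 degrees C to up to 46 microM compound; %Activity from corrected signal, concentration-response curves classified by r2, magnitude and efficacy.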
GALC G270D up: A Novel Cell-Based Assay to Identify Small Molecules for B -Galactocerebrosidase; 145M-Twi-hGALC-G270D cells (Twitcher mouse brain line with human GALC G270D), HMU-beta-Gal fluorescence, 48 h; Potency, µM (series often up to 57.5 µM), most hits filed as activators; hit rate 0.1% among 45,000; AID 1159614, 2016; further: potency means the concentration at half of the fitted maximal effect; 0% is about no effect; nearly all actives have a fitted effect of over 65% in size
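Live 145M-Twi cells (Twitcher mouse brain-derived, GALC-null) stably expressing human GALC-G270D, with a wild-type GALC line, were compound-treated. Residual GALC activity was then read as fluorescence from 0.1 mM final HMU-β-gal at pH 5.2; higher signal means activation.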
The depositor's hits bear a star; i = inactive; ? = inconclusive; nt = no result given; ! = not active in a repeat; [ ] = dose if it differs, or a comment. Unless noted, the call rests on the fitted dose curve; in most records, active means well fitted curve in the direction sought with a large enough effect; inconclusive means small, poorly fitted or top-dose-only effect, or another doubt; inactive means no such curve, though single readings can be large; an effect the other way counts as inactive or inconclusive.

SMILES | GPR32 ag | NTMT1 inh | GALK inh | B2AR arrestin ag | GALC G270D up
CS(=O)(=O)c1ccc(-c2cn3ccccc3n2)cc1 | 8.5 | 7.08µM* | nt | nt | i
CC1(C)Cc2c(sc(NC(=S)NC(=O)c3ccccc3)c2C(=O)O)CO1 | nt | 79.4µM*! | nt | nt | nt
COc1cccc(-n2cc(C(=O)Nc3ccccc3C(N)=O)c3ccccc3c2=O)c1 | -11.4 | 89.1µM* | 0.0% | i | i
COc1ccc(NS(=O)(=O)c2ccc3nc(-c4ccccc4)[nH]c3c2)cc1 | 115.6* | -4.3% | 2.7% | i | i
CCCN1CCCc2cc(CN(CCCN3CCOCC3)C(=O)Nc3ccc(Cl)c(Cl)c3)ccc21 | 0.0 | 79.4µM* | -1.1% | i | i
O=C(Nc1nc2ccc(F)cc2s1)c1nc(S(=O)(=O)Cc2ccccc2)ncc1Cl | 90.7* | 5.6% | 0.3% | i | i
O=C(CN1C=NS(=O)(=O)c2ccc(C(F)(F)F)cc21)Nc1cccc(C(F)(F)F)c1 | 98.7* | 9.7% | -1.9% | i | i
O=C1Nc2ccc(I)cc2C1=Cc1cc(Br)c(O)c(Br)c1 | nt | 17.1µM* | nt | nt | nt
O=C(NCCO)c1ccc(-c2nnc(Nc3ccc(OC(F)(F)Cl)cc3)c3ccccc23)cc1 | 66.2* | 9.4% | 7.0% | i | i
Nc1ncnc2c1ncn2[C@@H]1O[C@H](COP(=O)(O)CP(=O)(O)OP(=O)(O)O)[C@@H](O)[C@H]1O | 1.1 | nt | nt | nt | nt
CCOc1ccc(NS(=O)(=O)c2ccc3[nH]c4c(c3c2)CCCCC4)cc1 | 65.6* | -11.8% | 0.9% | i | i
COc1cc(C(=O)NC2CCN(C)CC2)ccc1Nc1ncc2c(n1)N(C1CCCC1)CCC(=O)N2C(C)C | nt | 22.4µM* | nt | nt | nt
COc1ccc(-c2cc(C(=O)Nc3ccn(Cc4ccc(C)cc4)n3)no2)cc1OC | 77.7* | nt | 2.7% | i | nt
COc1ccc(OC)c(-c2cc(C(=O)Nc3c(C)nn(Cc4ccc(C)cc4)c3C)no2)c1 | 9.7 | nt | -6.0% | i | nt
O=C(O)c1cc(O[C@@H]2O[C@H](CO[C@@H]3OC[C@@H](O)[C@H](O)[C@H]3O)[C@@H](O)[C@H](O)[C@H]2O)c2ccccc2c1O | nt | -3.8%[29.8 µM] | nt | nt | nt
CCOc1ccc(NS(=O)(=O)c2ccc(NC(=O)N3CCCC3)cc2)cc1 | 64.7* | 13.9% | -0.2% | i | i
CCOC(=O)c1c(-c2ccccc2)oc2ccc(OCc3cccc(Br)c3)cc12 | -13.6 | 17.6% | 0.1% | i | i
Cc1ccc(CNC(=O)c2cc3c(s2)-c2ccc(Cl)cc2SC3)cc1 | 105.9* | 4.5% | -1.2% | i | i
CC/C=C\C/C=C\C/C=C\CCCCCCCC(=O)OCC(O)COC1OC(CO)C(O)C(O)C1O (stereo not given) | nt | -2.5%[29.8 µM] | nt | nt | nt
CCCCCN=C(N)N/N=C/c1c[nH]c2ccc(OC)cc12 | 73.5* | ? | nt | nt | i
COc1ccc(NC(=O)c2sc3nc4c(cc3c2N)CN(C(C)C)CC4)c(OC)c1 | 81.0* | ? | 0.0% | i | i
O=c1onc2cnc3ccccc3n12 | 67.6* | nt | nt | nt | nt
C[C@H](Cc1ccc(O)c(O)c1)[C@@H](C)Cc1ccc(O)c(O)c1 | 30.1 | 7.94µM* | nt | nt | nt
CCc1ccc(OCC(=O)Nc2ccc(Cl)c(-c3nc4ncccc4o3)c2)cc1 | 117.9* | 5.5% | -17.5% | i | i
Cc1ccc(N=C2NC(=O)CC(C(=O)Nc3cc(C(F)(F)F)ccc3Cl)S2)cc1 (stereo not given) | 80.5* | 8.2% | -0.1% | i | i
SMILES | GPR32 ag | NTMT1 inh | GALK inh | B2AR arrestin ag | GALC G270D up
Cc1ccc(NS(=O)(=O)c2ccc3[nH]c4c(c3c2)CCCCCC4)cc1Cl | 18.6 | -2.8% | 0.0% | i | i
Cc1ccc(C)c(N2CCN(C(=O)CCNS(=O)(=O)c3ccc4c(c3)CCN4C(=O)C3CC3)CC2)c1 | 48.7 | -1.3% | -0.1% | i | i
CC1CCN(C(=O)CC#N)CC1N(C)c1ncnc2[nH]ccc12 (stereo not given) | nt | 3.1%[57.5 µM] | nt | nt | nt
c1cc(-c2cnn3cc(-c4ccc(OCCN5CCCCC5)cc4)cnc23)ccn1 | nt | 34.1µM*! | nt | nt | nt
CCO[C@@H]1OC(=O)C[C@@H]1NC(=O)[C@@H]1CCCN2C(=O)CC[C@H](NC(=O)c3nccc4ccccc34)C(=O)N12 | nt | 10.7% | nt | nt | nt
O=C1Nc2ccc(I)cc2/C1=C/c1cc(Br)c(O)c(Br)c1 | -22.8 | 3.55µM* | nt | nt | nt
Nc1nccn2c(C3CCC(C(=O)O)CC3)nc(-c3cc4cccc(Cl)c4[nH]3)c12 (stereo not given) | nt | 35.5µM*! | nt | nt | nt
Cc1ccccc1-c1ccc(=O)n(CC(=O)NCCc2ccccc2)n1 | nt | -18.4% | nt | nt | nt
COc1ccc(-c2cn3nc(N4CCC(C(=O)Nc5ccc(Cl)cc5C)CC4)sc3n2)cc1 | 1.6 | 2.7% | 4.4% | i | i
CCC(CC)Nc1nc(C)c(-c2ccc(OC(F)(F)F)cc2OC)nc1OC | nt | 21.9%[57.5 µM] | nt | nt | nt
CCC(C)C(C(=O)O)N1Cc2c(OCC=C(C)C)c(C)c(OC)c(C(=O)O)c2C1=O (stereo not given) | nt | 1.2%[29.8 µM] | nt | nt | nt
O=C1c2ccccc2C(=O)N1c1cccc(Cl)c1 | nt | 0.3% | nt | nt | nt
Cc1ccc(C)c(N2CCN(C(=O)c3ccc(NC(=O)c4nsc5ccccc45)cc3)CC2)c1 | -17.9 | -14.9% | -1.7% | i | i
Cc1ccc2cc3cc(C(=O)N4CCN(c5cccc(C(F)(F)F)c5)CC4)sc3nc2c1 | 4.1 | 13.0% | 1.8% | i | i
CCN(CC)CCCNC(=O)c1ccc2c(c1)sc1nc(-c3ccc(C)cc3)cn12 | -7.7 | 50.1µM* | 2.2% | i | i
CN(CC=CC#CC(C)(C)C)Cc1cccc2ccccc12 | nt | -22.6%[57.5 µM] | nt | nt | nt
O=c1c(O)c(-c2cc(O)c(O)c(O)c2)oc2cc(O)cc(O)c12 | 3.4 | 28.2µM*! | nt | nt | nt
Cn1cc(C2=C(c3c4n(c5ccccc35)CCC(CN)C4)C(=O)NC2=O)c2ccccc21 (stereo not given) | nt | 39.8µM*! | nt | nt | nt
O=c1c2sc3ccccc3c2n(Cc2ccccc2)c(=O)n1Cc1ccccc1 | -3.0 | 4.1% | 6.2% | i | i
O=C(Nc1nnc(S(=O)(=O)N2CCCCC2)s1)c1ccc(F)cc1 | 13.3 | 21.2% | -0.9% | i | i
CC[C@@H]1C(=O)N(C)c2cnc(Nc3ccc(C(=O)NC4CCC(N5CCN(CC6CC6)CC5)CC4)cc3OC)nc2N1C(C)C (stereo not given in full) | nt | 25.1µM*! | nt | nt | nt

Screening results deposited in PubChem by National Center for Advancing Translational Sciences (NCATS).
